Cardiac RTF inh: cardiac RTF calcium desensitization; P19429+P45379; IANBD-labeled cardiac RTF, Ca2+ fluorescence; inhibition, % at 7.15 µM; 340,000 tested, 0.12% active; AID 493244;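 active = inhibition above the mean inhibition of all tested compounds plus 3 SD, cut at about 17% in these data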;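 also: assay run at fixed EC70 calcium of 1.6 mM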
LANA DNA inh: blocks KSHV LANA C-terminal domain binding to DNA | inhibition, % at 9 µM | MBP-C-LANA/FAM-LBS DNA binding, fluorescence polarization | AID 504423 | 340,000 tested, 0.078% active;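 active = highest replicate inhibition at or above 60% at 9 µM, even if other replicates fall short; inactive = all replicates below 60% inhibition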
LANA-H2A inh: blocks KSHV LANA binding to histone H2A/H2B; Q9QR71; cell-free LANA-H2A/H2B peptide, fluorescence polarization; inhibition, % (concentration not given with the values); 320,000 tested, 0.6% active; in the data active = inhibition mostly above about 10%, no sharp cut-off; inactive = mostly below about 6.7%
Target sequence (Q9QR71 whole entry, looked up): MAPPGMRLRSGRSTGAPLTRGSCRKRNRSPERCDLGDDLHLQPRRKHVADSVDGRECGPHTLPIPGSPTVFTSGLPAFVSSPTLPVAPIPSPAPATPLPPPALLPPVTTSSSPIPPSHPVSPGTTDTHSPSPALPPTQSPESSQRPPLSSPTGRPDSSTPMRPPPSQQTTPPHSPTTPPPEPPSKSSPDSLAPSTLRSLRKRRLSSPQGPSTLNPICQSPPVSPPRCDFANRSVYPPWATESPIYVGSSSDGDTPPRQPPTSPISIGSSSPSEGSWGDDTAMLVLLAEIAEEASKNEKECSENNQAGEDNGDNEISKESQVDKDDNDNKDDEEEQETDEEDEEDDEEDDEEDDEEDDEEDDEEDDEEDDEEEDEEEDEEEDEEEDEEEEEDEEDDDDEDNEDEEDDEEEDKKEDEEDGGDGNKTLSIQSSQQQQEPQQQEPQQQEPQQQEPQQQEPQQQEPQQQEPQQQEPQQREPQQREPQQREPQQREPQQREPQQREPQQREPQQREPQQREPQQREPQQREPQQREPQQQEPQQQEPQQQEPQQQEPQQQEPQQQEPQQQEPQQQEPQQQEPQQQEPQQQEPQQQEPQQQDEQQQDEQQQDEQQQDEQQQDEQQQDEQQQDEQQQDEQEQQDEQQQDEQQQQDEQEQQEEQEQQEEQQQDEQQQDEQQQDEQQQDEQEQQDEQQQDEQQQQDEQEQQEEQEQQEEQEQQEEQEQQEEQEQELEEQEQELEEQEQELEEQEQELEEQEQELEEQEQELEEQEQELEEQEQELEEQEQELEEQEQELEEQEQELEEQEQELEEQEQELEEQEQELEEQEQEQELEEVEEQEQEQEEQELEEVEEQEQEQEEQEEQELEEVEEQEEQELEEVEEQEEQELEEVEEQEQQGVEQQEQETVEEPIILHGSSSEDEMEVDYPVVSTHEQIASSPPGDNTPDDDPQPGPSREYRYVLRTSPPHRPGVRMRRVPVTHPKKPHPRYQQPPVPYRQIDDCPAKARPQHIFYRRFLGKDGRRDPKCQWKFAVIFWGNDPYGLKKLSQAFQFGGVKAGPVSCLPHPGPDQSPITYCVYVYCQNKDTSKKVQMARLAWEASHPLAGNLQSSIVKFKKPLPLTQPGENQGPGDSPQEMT
cardiac RTF act: increases calcium sensitivity of human cardiac regulated thin filaments | AID 493008 | 340,000 tested, 0.24% active | IANBD-labeled TnC RTF fluorescence at EC20 calcium; 0% EC20 calcium, 100% full calcium | activation, % at 7.2 µM;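 active = activation above the mean over all tested compounds plus 3 SD, cut at about 30% in these data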;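 also: rise in fluorescence read as greater calcium sensitivity of cardiac thin filaments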
Keap1 Nrf2 FP: disrupts human Keap1 binding to Nrf2 peptide | inhibition, % at 9.4 µM | 340,000 tested, 0.15% active | Q14145 | Keap1 Kelch-Nrf2 peptide fluorescence polarization, 1536-well; in the data active = inhibition above about 12%;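 also: human Keap1 Kelch domain with fluorescein labeled Nrf2 9mer peptide probe; higher means more block of Keap1 binding to Nrf2 peptide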
Hits are given with their value; i = inactive; nt = no result given; + = active, no number. Rows were chosen to be rich in hits. Some 1% of all compounds tested hit in one or more screens of this group.

SMILES	Cardiac RTF inh	LANA DNA inh	LANA-H2A inh	cardiac RTF act	Keap1 Nrf2 FP
CN(C)c1ccc(/C=C(/C#N)C(=O)Nc2nc3c(s2)CCN(Cc2ccccc2)C3)cc1	i	i	nt	51	i
CCOc1ccccc1Nc1nc(N)nc(CN2CCCCC2C)n1 (stereo not given)	i	i	i	i	i
CCN(CC)c1ccc(/C=C(\C#N)C(=O)NCc2ccccc2)cc1	i	i	i	36	i
CN1C(=CC=C2C=C(I)C(=O)C(I)=C2)C(C)(C)c2ccccc21	i	i	nt	92	i
CC(NC(=O)CN1C(=O)NC2(CCCCCC2)C1=O)c1ccccc1 (stereo not given)	i	i	78	i	i
CCOC(=O)[C@H]1[C@H]2COc3ccc(Cl)cc3[C@@H]2N2C(=O)c3cc(Br)ccc3NC(=O)[C@@]12C	i	i	17	i	i
COc1ccc(C2=NN3C(=O)c4c(ccc(OC)c4OC)C3C2)cc1 (stereo not given)	i	i	38.5	i	i
CC(C)C(C)NC(=O)CN1C(=O)NC2(CCCCCC2)C1=O (stereo not given)	i	i	i	i	i
CCCOc1ccc(C(=O)ON=C2CCN(C)CC2)cc1	i	i	31	i	i
Cc1cccc(C(=O)O)c1NC(=O)Cc1cccc2ccccc12	i	i	i	i	i
O=C(CCl)NC1CCCc2ccccc21 (stereo not given)	i	i	i	i	i
O=C(O)c1cccc(N/N=C/c2ccc(OC(F)(F)F)cc2)c1	i	i	i	i	i
O=C(CSCc1c(F)cccc1Cl)Nc1ccccc1C(=O)N1CCOCC1	i	i	i	i	i
CCOC(=O)/C(=C/C1=CC(=C/N(C)C)/C(=O)O1)C(C)=O	i	i	i	52.9	i
N#C/C(=C/c1ccc(N2CCCCCC2)o1)c1ccc(Cl)cc1	i	i	i	36	i
Cc1ccc(/C(O)=C/c2nc3cc(C)ccc3oc2=O)cc1	nt	nt	26	nt	nt
CN(C)CC(O)CN(c1ccccc1)c1ccccc1 (stereo not given)	nt	nt	i	nt	nt
Nc1nc(C(F)(F)F)cc(=O)[nH]1	i	65	i	i	i
CC(NC(=O)CCC(=O)N1CCCCCC1)c1ccccc1 (stereo not given)	i	i	14	i	i
CCCCCCCCOc1ccc(C(=O)O)cc1	i	i	112	i	i
O=c1oc2ccccc2nc1/C=C(\O)c1ccccc1	nt	nt	i	nt	nt
CC(C)=N/N=C1\NC(=O)C(C)S1 (stereo not given)	i	i	i	i	i
CC(=O)N1N=C(c2cccs2)CC1c1ccc(C)o1 (stereo not given)	i	i	36	i	i
CCOC(=O)C(Cc1ccnc2ccccc12)=NO	i	i	nt	i	i
NC(=O)c1ccc(NCCc2ccccc2)c([N+](=O)[O-])c1	i	i	i	i	i
SMILES	Cardiac RTF inh	LANA DNA inh	LANA-H2A inh	cardiac RTF act	Keap1 Nrf2 FP
COCCN(C(=O)c1cccc(OC)c1)c1nnc(-c2ccncc2)s1	i	i	i	i	i
COc1cccc(NC(=O)CSc2ccc3nnc(-c4cccnc4)n3n2)c1	i	i	i	i	i
COc1ccc(Cl)cc1NC(=O)CSc1nnc(C2CC2)n1C	i	i	i	i	i
COc1cccc(C(=O)N/N=C/c2ccc(OC3CSC3)cc2)c1	i	i	46	i	i
O=C(Nc1ccc(F)c(Cl)c1)C1CC(=O)N(Cc2ccccc2)C1 (stereo not given)	i	i	i	i	i
CN(C)c1ccc(P(=O)(OCc2ccccc2)C(O)c2cccnc2)cc1 (stereo not given)	i	i	i	i	i
CSc1ccc(CCNC(=O)CCc2nnc3ccc(N4CCC5(CC4)OCCO5)nn23)cc1	i	i	i	i	i
CCOC(=O)C(=O)Cc1cccnn1	i	72	nt	i	i
O=C(c1cc2cc(Br)ccc2o1)N1CCN(c2ccccc2)CC1	i	i	16	i	i
O=C(O)c1ccccc1-c1ccc(/C=c2\sc3nc4cc(Br)cnc4n3c2=O)o1	55	74	i	i	i
COc1ccc2c(c1)C(CC(=O)NN)CCC2 (stereo not given)	i	i	nt	i	i
O=C(N/N=C/c1c(O)ccc2ccccc12)Nc1ccccc1	nt	nt	i	nt	nt
CCN(C(=O)COC(=O)c1cc(Cl)ccc1OC)c1c(N)n(Cc2ccccc2)c(=O)[nH]c1=O	i	i	39	i	i

Screening data as filed in PubChem BioAssay.
